Results from the supplement of paper PMC10849652.
Of roughly 8,800 targets only a part is listed; those with a hit were picked by preference. About 0.5% of all pairs of compound and target were hits. Values without a mark were called inactive.

How the values were obtained:
Assay in all cases: log2 fold change, soluble protein after heating vs DMSO (PISA); higher = thermal stabilisation; K562 lysate, 10 uM; active = over 0.2 and 3.5 SD of the protein, either way, in both replicates (recomputed)
[1] = compound: CN1CC[C@H](c2c(O)cc(O)c3c(=O)cc(-c4ccccc4Cl)oc23)[C@H](O)C1 [alvocidib]
Procedure, shortened: (§1)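 Following dounce homogenisation of K562 pellets in PBS pH 7.4 with 1 mM MgCl2, crude extract at 1 mg/mL protein was incubated for 30 min with 10 μM compound. Aliquots were then heated for 3 min over 48°C-58°C and pooled, NP-40 was added to 0.5% at 4°C, and soluble protein was recovered as the supernatant at 21,000xg for 90 min. Channel-sum-equalised TMTpro 16plex LC-MS/MS quantified this protein. Each value, from duplicates, is a log-two fold change in thermal stability relative to solvent controls.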

[2] = compound: CN1CCc2c(c3ccccc3n2Cc2ccc(C(=O)NO)cc2)C1 [Tubastatin A]
Procedure, shortened: as §1

[3] = compound: CNC(=O)C1=CC=CC=C1NC2=NC(=NC=C2Cl)NC3=C(C=C(C=C3)N4CCOCC4)OC
Procedure, shortened: as §1

[4] = compound: CNC(=O)c1ccc(Nc2ncc(C(F)(F)F)c(NCc3nccnc3N(C)S(C)(=O)=O)n2)cc1 [defactinib]
Procedure, shortened: as §1

[5] = compound: COC(=O)N[C@@H](C)CNc1nccc(-c2cn(C(C)C)nc2-c2cc(Cl)cc(NS(C)(=O)=O)c2F)n1 [encorafenib]
Procedure, shortened: as §1

[6] = compound: COC(=O)[C@H](CCSC)NC(=O)C1=C(C=C(C=C1)NC[C@H](CS)N)C2=CC=CC=C2
Procedure, shortened: as §1

[7] = compound: COc1cc(Nc2ncc3c(n2)-c2ccc(Cl)cc2C(c2c(F)cccc2OC)=NC3)ccc1C(=O)O [alisertib]
Procedure, shortened: as §1

[8] = compound: COc1cc2nc(-c3cc(F)ccc3O)nc(N[C@@H]3CNC[C@H]3C(C)(C)O)c2cc1OC
Procedure, shortened: as §1

[9] = compound: COc1cc2ncnc(Nc3ccc(F)c(Cl)c3)c2cc1OCCCN1CCOCC1 [gefitinib]
Procedure, shortened: as §1

[10] = compound: CS(=O)(=O)CCNCc1ccc(-c2ccc3ncnc(Nc4ccc(OCc5cccc(F)c5)c(Cl)c4)c3c2)o1 [lapatinib]
Procedure, shortened: as §1

[11] = compound: CS(=O)(=O)N1CCN(Cc2cc3nc(-c4cccc5[nH]ncc45)nc(N4CCOCC4)c3s2)CC1 [pictilisib]
Procedure, shortened: as §1

[12] = compound: C[C@@H](Oc1cc(-c2cnn(C3CCNCC3)c2)cnc1N)c1c(Cl)ccc(F)c1Cl [crizotinib]
Procedure, shortened: as §1

[13] = compound: C[C@H](C1=CC=C(C=C1)C(=O)NC2=C3C=CNC3=NC=C2)N
Procedure, shortened: as §1

[14] = compound: Cc1cc(Nc2cc(CN3CCOCC3)c3nc(C)c(Cc4ccc(Cl)cc4F)n3n2)n[nH]1 [gandotinib]
Procedure, shortened: as §1

[15] = compound: Cc1cc(Nc2cc(N3CCN(C)CC3)nc(Sc3ccc(NC(=O)C4CC4)cc3)n2)n[nH]1 [tozasertib]
Procedure, shortened: as §1

[16] = compound: Cc1ccc(-n2nc(C(C)(C)C)cc2NC(=O)Nc2ccc(OCCN3CCOCC3)c3ccccc23)cc1 [doramapimod]
Procedure, shortened: as §1

[17] = compound: Cc1ccc(NC(=O)c2ccc(CN3CC[C@H](N(C)C)C3)c(C(F)(F)F)c2)cc1Nc1nccc(-c2cncnc2)n1 [bafetinib]
Procedure, shortened: as §1

[18] = compound: Cc1cccc(CC(=O)N2CCc3c2ccc(-c2cn(C)c4ncnc(N)c24)c3F)n1
Procedure, shortened: as §1

[19] = compound: CNc1nc(-c2ccc3c(N)n[nH]c3c2)cc(N2C[C@@H](C(=O)NC3CCCCC3)CC[C@H]2C)n1
Procedure, shortened: as §1

[20] = compound: C[C@H](Nc1ncnc2nc[nH]c12)c1cc2cccc(Cl)c2c(=O)n1-c1ccccc1 [duvelisib]
Procedure, shortened: as §1

Sequence of UniProt O75153 (O75153 whole entry, looked up): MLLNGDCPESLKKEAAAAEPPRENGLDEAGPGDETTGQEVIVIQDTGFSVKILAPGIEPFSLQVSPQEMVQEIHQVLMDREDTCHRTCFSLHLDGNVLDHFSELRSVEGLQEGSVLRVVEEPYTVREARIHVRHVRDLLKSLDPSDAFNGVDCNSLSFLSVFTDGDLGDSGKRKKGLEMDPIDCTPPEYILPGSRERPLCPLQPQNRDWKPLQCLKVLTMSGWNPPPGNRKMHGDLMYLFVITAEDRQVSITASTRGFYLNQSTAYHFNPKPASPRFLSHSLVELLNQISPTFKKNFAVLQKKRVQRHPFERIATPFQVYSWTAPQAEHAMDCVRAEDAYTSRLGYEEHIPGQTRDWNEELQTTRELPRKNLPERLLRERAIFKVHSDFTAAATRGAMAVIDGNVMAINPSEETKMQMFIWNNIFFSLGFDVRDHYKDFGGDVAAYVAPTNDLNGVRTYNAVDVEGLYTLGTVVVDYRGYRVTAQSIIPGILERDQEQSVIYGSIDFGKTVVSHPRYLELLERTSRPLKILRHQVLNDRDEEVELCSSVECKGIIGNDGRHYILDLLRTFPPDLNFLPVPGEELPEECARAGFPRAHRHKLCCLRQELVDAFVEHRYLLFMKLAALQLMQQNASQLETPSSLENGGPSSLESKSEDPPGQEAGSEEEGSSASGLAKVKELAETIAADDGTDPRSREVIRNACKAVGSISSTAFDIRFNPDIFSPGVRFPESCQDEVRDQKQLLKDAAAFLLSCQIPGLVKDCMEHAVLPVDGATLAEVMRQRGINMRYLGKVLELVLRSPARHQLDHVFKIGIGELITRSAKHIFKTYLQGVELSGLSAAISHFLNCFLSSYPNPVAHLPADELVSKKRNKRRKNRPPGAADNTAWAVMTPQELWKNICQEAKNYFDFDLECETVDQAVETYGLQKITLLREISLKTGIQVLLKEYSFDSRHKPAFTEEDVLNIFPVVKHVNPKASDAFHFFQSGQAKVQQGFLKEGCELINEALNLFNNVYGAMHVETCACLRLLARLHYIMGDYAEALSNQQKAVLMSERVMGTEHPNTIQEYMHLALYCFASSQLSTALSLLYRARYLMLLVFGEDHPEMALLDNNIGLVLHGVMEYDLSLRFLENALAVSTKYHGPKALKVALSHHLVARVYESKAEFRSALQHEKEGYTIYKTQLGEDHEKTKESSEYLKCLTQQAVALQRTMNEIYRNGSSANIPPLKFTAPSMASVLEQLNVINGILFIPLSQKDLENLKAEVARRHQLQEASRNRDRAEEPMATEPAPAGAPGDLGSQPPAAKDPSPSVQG
Sequence of UniProt O15247 (O15247 whole entry, looked up): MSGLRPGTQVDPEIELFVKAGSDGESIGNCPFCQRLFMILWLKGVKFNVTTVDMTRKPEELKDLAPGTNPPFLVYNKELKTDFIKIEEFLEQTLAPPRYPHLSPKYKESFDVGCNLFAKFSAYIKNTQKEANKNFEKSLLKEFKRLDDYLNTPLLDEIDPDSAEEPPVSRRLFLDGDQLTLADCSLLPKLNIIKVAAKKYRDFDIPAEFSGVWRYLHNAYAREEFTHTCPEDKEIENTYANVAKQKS
Sequence of UniProt O00148 (O00148 whole entry, looked up): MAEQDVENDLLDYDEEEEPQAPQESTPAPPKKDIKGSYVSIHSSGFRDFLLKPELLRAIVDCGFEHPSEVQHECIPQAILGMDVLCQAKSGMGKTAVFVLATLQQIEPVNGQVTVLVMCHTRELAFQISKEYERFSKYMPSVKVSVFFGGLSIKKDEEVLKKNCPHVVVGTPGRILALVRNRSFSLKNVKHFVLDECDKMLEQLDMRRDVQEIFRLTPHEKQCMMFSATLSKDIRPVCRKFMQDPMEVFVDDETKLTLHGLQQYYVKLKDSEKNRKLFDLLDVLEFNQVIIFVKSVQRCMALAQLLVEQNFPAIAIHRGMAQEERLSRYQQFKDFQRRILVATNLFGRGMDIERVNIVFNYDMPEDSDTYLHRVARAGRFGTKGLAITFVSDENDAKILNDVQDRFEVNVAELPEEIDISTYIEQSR
Sequence of UniProt Q92989 (Q92989 whole entry, looked up): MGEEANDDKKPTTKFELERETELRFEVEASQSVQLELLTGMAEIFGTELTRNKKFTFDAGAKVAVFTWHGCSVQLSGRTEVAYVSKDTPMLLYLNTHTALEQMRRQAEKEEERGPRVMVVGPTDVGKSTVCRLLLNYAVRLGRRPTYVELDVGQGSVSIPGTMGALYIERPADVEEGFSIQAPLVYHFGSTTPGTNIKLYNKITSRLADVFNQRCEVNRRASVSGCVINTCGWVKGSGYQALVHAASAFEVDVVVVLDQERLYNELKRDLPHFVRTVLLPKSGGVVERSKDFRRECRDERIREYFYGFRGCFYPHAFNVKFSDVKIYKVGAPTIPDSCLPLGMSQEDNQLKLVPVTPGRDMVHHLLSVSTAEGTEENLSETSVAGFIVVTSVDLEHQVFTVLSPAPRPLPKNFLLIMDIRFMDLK
Sequence of UniProt Q9UBU7 (Q9UBU7 whole entry, looked up): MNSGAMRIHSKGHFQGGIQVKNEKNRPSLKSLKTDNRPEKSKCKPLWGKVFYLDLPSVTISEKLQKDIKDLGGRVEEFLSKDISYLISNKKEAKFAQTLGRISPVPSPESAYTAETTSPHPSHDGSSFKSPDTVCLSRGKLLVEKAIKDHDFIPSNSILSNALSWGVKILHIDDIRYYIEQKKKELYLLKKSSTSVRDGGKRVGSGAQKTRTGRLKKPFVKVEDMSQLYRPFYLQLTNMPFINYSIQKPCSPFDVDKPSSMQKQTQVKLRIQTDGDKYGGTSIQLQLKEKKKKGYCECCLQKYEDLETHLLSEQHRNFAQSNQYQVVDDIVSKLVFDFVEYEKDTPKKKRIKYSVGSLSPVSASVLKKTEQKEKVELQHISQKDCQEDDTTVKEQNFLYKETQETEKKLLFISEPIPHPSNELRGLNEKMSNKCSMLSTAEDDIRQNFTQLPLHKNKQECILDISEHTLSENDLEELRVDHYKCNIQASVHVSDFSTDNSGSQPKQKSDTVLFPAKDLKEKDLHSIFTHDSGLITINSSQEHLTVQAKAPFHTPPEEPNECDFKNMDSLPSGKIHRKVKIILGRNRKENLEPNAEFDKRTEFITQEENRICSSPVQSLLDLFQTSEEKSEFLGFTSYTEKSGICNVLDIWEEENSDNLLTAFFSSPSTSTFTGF
Sequence of UniProt Q96EP5 (Q96EP5 whole entry, looked up): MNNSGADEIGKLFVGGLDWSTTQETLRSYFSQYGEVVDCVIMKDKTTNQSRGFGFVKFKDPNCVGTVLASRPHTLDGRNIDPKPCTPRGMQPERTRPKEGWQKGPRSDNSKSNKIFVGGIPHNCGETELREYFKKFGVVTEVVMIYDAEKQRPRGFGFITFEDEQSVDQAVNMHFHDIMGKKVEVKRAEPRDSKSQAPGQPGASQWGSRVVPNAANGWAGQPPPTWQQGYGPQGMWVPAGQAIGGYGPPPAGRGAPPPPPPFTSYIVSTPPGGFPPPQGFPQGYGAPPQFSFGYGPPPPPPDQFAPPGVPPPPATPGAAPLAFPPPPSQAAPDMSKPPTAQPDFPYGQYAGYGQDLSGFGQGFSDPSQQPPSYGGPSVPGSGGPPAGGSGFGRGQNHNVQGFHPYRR
Sequence of UniProt O94760 (O94760 whole entry, looked up): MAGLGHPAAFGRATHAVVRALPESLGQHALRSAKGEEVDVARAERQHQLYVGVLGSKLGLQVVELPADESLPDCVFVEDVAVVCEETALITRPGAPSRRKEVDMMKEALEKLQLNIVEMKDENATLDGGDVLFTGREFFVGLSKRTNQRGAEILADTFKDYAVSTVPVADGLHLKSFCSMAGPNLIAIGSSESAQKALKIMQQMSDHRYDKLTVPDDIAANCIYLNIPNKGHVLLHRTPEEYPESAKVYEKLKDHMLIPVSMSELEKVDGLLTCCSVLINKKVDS
Sequence of UniProt Q9UHI6 (Q9UHI6 whole entry, looked up): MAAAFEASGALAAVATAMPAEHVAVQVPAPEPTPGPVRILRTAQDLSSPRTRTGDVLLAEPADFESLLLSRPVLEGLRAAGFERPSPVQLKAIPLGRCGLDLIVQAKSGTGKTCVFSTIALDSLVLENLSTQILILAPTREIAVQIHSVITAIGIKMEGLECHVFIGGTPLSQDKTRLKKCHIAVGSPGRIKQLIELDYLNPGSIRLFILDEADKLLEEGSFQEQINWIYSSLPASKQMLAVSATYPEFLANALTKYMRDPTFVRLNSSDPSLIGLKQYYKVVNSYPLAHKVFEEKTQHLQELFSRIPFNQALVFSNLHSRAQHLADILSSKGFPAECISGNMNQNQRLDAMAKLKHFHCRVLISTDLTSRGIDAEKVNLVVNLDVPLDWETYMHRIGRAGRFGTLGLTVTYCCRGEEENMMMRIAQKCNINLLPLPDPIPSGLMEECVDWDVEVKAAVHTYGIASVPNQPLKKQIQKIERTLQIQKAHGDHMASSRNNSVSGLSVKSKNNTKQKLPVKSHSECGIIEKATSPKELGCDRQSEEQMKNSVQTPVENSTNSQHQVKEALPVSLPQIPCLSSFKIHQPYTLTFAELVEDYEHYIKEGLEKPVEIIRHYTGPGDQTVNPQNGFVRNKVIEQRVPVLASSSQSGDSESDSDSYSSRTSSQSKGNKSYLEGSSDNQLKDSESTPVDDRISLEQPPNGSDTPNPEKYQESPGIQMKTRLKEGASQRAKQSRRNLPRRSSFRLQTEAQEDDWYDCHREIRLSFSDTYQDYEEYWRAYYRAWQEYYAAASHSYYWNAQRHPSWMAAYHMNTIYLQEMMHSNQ

Target	log2 fold change [1]	log2 fold change [2]	log2 fold change [3]	log2 fold change [4]	log2 fold change [5]	log2 fold change [6]	log2 fold change [7]	log2 fold change [8]	log2 fold change [9]	log2 fold change [10]	log2 fold change [11]	log2 fold change [12]	log2 fold change [13]	log2 fold change [14]	log2 fold change [15]	log2 fold change [16]	log2 fold change [17]	log2 fold change [18]	log2 fold change [19]	log2 fold change [20]
DIAPH1 (UniProt H9KV28)	-0.039	0.032	0.036	0.012	0.054	0.213	-0.012	0.026	-0.005	0.003	0.087	-0.047	-0.039	0.199	0.049	0.099	-0.171	0.158	–	–
DAZAP1 (UniProt Q96EP5)	-0.027	0.042	-0.026	-0.039	-0.018	-0.045	0.009	-0.004	0.034	0.017	-0.043	0.073	0.035	0	0.064	0.003	0.243	-0.04	0.058	0.015
DDX39A (UniProt O00148)	-0.017	-0.171	-0.006	0.003	0.001	0.163	-0.026	0.004	0.009	-0.004	0.021	0.006	-0.022	-0.104	-0.008	-0.046	-0.004	0.093	-0.025	0.004
DDAH1 (UniProt O94760)	0.015	0.007	0.037	0.014	0	0.009	–	0.003	–	0.011	–	0	0.059	-0.039	-0.044	-0.058	–	0.196	-0.002	0.186
CLIC2 (UniProt O15247)	0.002	-0.002	0.034	0.03	-0.016	0.018	0.02	-0.014	-0.038	-0.057	–	-0.002	-0.037	-0.015	-0.016	-0.022	-0.009	0.005	0.024	-0.039
CLUH (UniProt O75153)	-0.022	-0.076	-0.076	0.002	0.007	0.058	-0.014	-0.014	0.017	-0.014	–	-0.057	-0.012	0.004	-0.005	-0.007	-0.044	0.032	-0.029	0.147
DBF4 (UniProt Q9UBU7)	-0.118	-0.072	-0.025	-0.023	0.04	-0.072	-0.028	–	-0.029	–	0	-0.031	-0.409 (active)	0.059	-0.009	-0.018	-0.028	0.035	-0.058	0.004
CLP1 (UniProt Q92989)	-0.103	-0.179	0.004	0.071	0.02	0.023	-0.002	0.031	0.033	-0.003	–	-0.041	-0.12	0.008	0.004	0.032	0.01	0.047	-0.037	-0.056
DDX20 (UniProt Q9UHI6)	0.042	-0.213	-0.001	-0.03	0.076	0.01	0.016	-0.006	0.025	-0.041	0.024	-0.088	0.029	-0.137	-0.065	0.015	-0.016	0.054	-0.026	0.008
